Measured values as given in PubChem BioAssay (NCI).
The panel holds about 79,000 compounds, 15% with a hit somewhere; the sample as a whole holds those more often. Activity calls are given as the source filed them. Cut-off read from the data, not from the text of the source: active = growth inhibition above about 70%; inactive = the rest.

Tests used:
[1] = NCI Yeast Anticancer Drug Screen. Data for the rad50 strain (AID 155);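 note: 0% = growth of vehicle-only cultures of the same strain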; settings: S. cerevisiae rad50 strain growth inhibition; at 50.0 µM; hits give high values
Procedure, shortened: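 Relative growth inhibition (compound vs vehicle) was measured in yeast with a defined repair-gene alteration.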

[2] = NCI Yeast Anticancer Drug Screen. Data for the mec2-1 strain (AID 157); settings: S. cerevisiae mec2-1 strain, at 50.0 µM, hits give high values
Procedure, shortened: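 Cells of the genetically defined mec2-1 yeast strain are incubated with test compound. Inhibition of growth is calculated against vehicle-treated controls.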

[3] = NCI Yeast Anticancer Drug Screen. Data for the sgs1 mgt1 strain (AID 161);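 note: 0% = growth of cultures given vehicle only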; settings: S. cerevisiae sgs1 mgt1 strain, at 50.0 µM, hits give high values
Procedure, shortened: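 Test agents were incubated with a DNA-repair-mutant yeast strain. Growth was then read and compared against vehicle-treated controls.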

[4] = NCI Yeast Anticancer Drug Screen. Data for the cln2 rad14 strain (AID 165);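 note: 0% = growth equal to vehicle treated cultures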; settings: S. cerevisiae cln2 rad14 strain, at 50.0 µM, hits give high values
Procedure, shortened: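 The screen exposed genetically defined yeast (cln2 rad14) to test compounds and scored growth inhibition relative to vehicle-treated controls.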

[5] = NCI Yeast Anticancer Drug Screen. Data for the bub3 strain (AID 167); settings: S. cerevisiae bub3 mutant strain, at 50.0 µM, hits give high values
Procedure, shortened: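 Screening used yeast with an engineered genetic alteration affecting cell cycle control. Compound-exposed cultures were compared with vehicle cultures, and reduced growth was taken as inhibition.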

[6] = NCI Yeast Anticancer Drug Screen. Data for the mlh1 rad18 strain (AID 175); settings: S. cerevisiae mlh1 rad18 strain growth inhibition; at 50.0 µM; hits give high values
Procedure, shortened: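 Compound-treated yeast growth, normalised to vehicle controls. Strain bears defined DNA repair mutations.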

Measured: growth inhibition

CCCCCCN(CCCCCC)C1=CC(=O)C(=O)c2ccccc21
inactive: [1] 52.9% | [2] 31.8% | [3] 48.4% | [4] 60% | [5] 35.1% | [6] 54.2%

O=C(O)c1cccc(N=Nc2ccccc2)c1O
inactive: [1] 22.1% | [2] -12.4% | [3] 4.65% | [4] -7.1% | [5] 6.05% | [6] 10.7%

O=C(Cl)c1ccc2ccccc2c1
inactive: [1] 45.8% | [2] 8.3% | [3] 3% | [4] -43% | [5] -20.4% | [6] 29.4%

COc1ccc(C(CC(=O)O)c2cc3c(cc2OC)OCO3)cc1 (centres undefined)
inactive: [1] -4% | [2] -9.85% | [3] 3.8% | [4] 0.25% | [5] 1.1% | [6] -1.75%

NC(=O)N/N=C/c1cccc([N+](=O)[O-])c1
inactive: [1] -7% | [2] 27.8% | [3] -5.9% | [4] -32.5% | [5] 25.6% | [6] 0%

CCC(/C=C/c1ccccc1)=N\NC(=O)c1ccc(C)cc1
inactive: [1] 9.4% | [2] 10.7% | [3] 11.7% | [4] -4.05% | [5] 15.5% | [6] 5.25%

COc1cc(CCNC2=CC(=O)c3cccnc3C2=O)ccc1O
inactive: [1] 36.4% | [2] 24.1% | [3] 40.2% | [4] 11.8% | [5] 3.8% | [6] 48.2%

Cc1ccc(OCC(=O)O)cc1C
inactive: [1] -5.75% | [2] -24.2% | [3] -14.7% | [4] 0.25% | [5] -11.8% | [6] -11.2%

Cc1cccc(C2ON=C(c3ccccc3)N2C23CC4CC(CC(C4)C2)C3)c1 (centres undefined)
inactive: [1] -20.8% | [2] -0.35% | [3] -22.1% | [4] -2.45% | [5] 0.75% | [6] -33.5%

OCCNNCCO
inactive: [1] 13.3% | [2] 1.05% | [3] -14.7% | [4] -8.85% | [5] 15.1% | [6] 1.9%

O=C1C=C(Cl)C(=O)O1
inactive: [1] 8.85% | [2] 10.2% | [3] -8.8% | [4] -9.1% | [5] -8% | [6] 15.6%

COc1cc2[nH]c(-c3ccccc3)cc(=O)c2c(OC)c1OC
inactive: [1] -11.3% | [2] -3.65% | [3] -8% | [4] 0.25% | [5] 8.85% | [6] 3.35%

COc1ccc(/C=N/Nc2nc(C)c(C)s2)cc1
inactive: [1] 30.9% | [2] 18.4% | [3] 53.4% | [4] 11.4% | [5] 7.35% | [6] 55.8%

CC(C)C1CSC2N1C(=O)C2(OCc1ccccc1)C1CC1 (centres undefined)
inactive: [1] 3.3% | [2] -22.4% | [3] -3.2% | [4] -16.2% | [5] -20.1% | [6] 9.1%

CCCC(=O)N(CC)CC
inactive: [1] 11.2% | [2] -8.6% | [3] -0.8% | [4] -15% | [5] 0% | [6] -20.9%

CCN(CC)c1ccc(N)cc1
inactive: [1] -4.05% | [2] -9.9% | [3] 26.1% | [4] -4.4% | [5] -3.1% | [6] 35.1%

O=C(c1ccccc1)[C@H]1Nc2ccc(Cl)cc2[C@H]2c3ccccc3O[C@H]21
inactive: [1] 33.9% | [2] -6.7% | [3] 12.4% | [4] 18.8% | [5] -1.45% | [6] 2.5%

O=C(O)C(CBr)c1ccccc1 (centres undefined)
inactive: [1] 6.7% | [2] 7.2% | [3] -0.55% | [4] 13.2% | [5] 0.05% | [6] 0.5%

COc1ccc(C2C(=O)C(Cl)N2Nc2nc(C)cc(=O)[nH]2)cc1OC (centres undefined)
inactive: [1] 1.45% | [2] -18.9% | [3] 4.2% | [4] -2.3% | [5] -27.9% | [6] -15.8%

NCC(=O)Nc1ccc(C(=O)O)cc1
inactive: [1] 28.8% | [2] 17.1% | [3] 7.6% | [4] 4.6% | [5] 4.05% | [6] 9.1%

CC(=O)Nc1c(C)ncn(-c2ccccc2)c1=O
inactive: [1] -36.9% | [2] -19.9% | [3] -2.95% | [4] -28.4% | [5] -2.75% | [6] -11.2%

CN1C(=O)C=C(C=Nc2ccc(-c3ccccc3)cc2)C2CCCCC21 (centres undefined)
inactive: [1] 0.85% | [2] -8.75% | [3] -8.05% | [4] 6.55% | [5] 11.5% | [6] 6.75%

CC1(C)C2CCC1C(=O)C(C=O)C2 (centres undefined)
inactive: [1] -10.3% | [2] 16.1% | [3] -22.1% | [4] 32.5% | [5] -40.2% | [6] -41.8%

O=C1CN(c2cccc(C(F)(F)F)c2)C(=O)CN1CCN1CC(=O)N(c2cccc(C(F)(F)F)c2)CC1=O
inactive: [1] -30.6% | [2] -6.4% | [3] -3.55% | [4] -6.45% | [5] -14.1% | [6] -5.2%

CCN(CC)C(=O)Cc1[nH][nH]c(=O)c1C(=O)N(CC)CC
inactive: [1] -31.9% | [2] 2.45% | [3] -42.9% | [4] -7.6% | [5] -28.6% | [6] -41.3%

CCCCNC(=O)Nc1cccc(C)c1C
inactive: [1] -4.2% | [2] -7.9% | [3] 0.75% | [4] -25.8% | [5] 0.55% | [6] 6.35%

C1CN(SSN2CCSCC2)CCS1
inactive: [1] -2.1% | [2] -18.5% | [3] 6.5% | [4] -100% | [5] 7.15% | [6] -14.5%

N#Cc1ccc(/C=C\c2ccc(C#N)cc2)cc1
inactive: [1] -8.2% | [2] 5.05% | [3] 4.45% | [4] 6.05% | [5] 1.2% | [6] -11.1%

Cc1cccn(C)c1=O
inactive: [1] -5% | [2] 1.9% | [3] 2.15% | [4] 2.15% | [5] 0.4% | [6] 3.05%

Cc1nc2c(o1)C(=Nc1ccccc1)c1ccccc1C2=Nc1ccccc1
inactive: [1] -7.45% | [2] -23.4% | [3] 1.45% | [4] -13.9% | [5] -20.1% | [6] -9.65%

CC(NC(=O)c1ccccc1)C(=O)O (centres undefined)
inactive: [1] 25.4% | [2] -6.4% | [3] -26.6% | [4] -24.2% | [5] 0.6% | [6] 27.7%

O=C(c1ccccc1)C1C=CC=CN1Cc1ccccc1S(=O)(=O)O (centres undefined)
inactive: [1] 13.5% | [2] 0.6% | [3] -3.95% | [4] 3% | [5] 1.75% | [6] -19.2%

O=C(/C=C/CC(O)(c1ccccc1)c1ccccc1)Nc1ccccc1Cl
inactive: [1] -15.2% | [2] -25.9% | [3] -4.85% | [4] 2.5% | [5] 10.1% | [6] -10.2%

NC(=O)C(=CNc1nc(-c2ccc(Cl)c(Cl)c2)cs1)C(N)=O
inactive: [1] -53.9% | [2] -45.1% | [3] -29.4% | [4] -17.2% | [5] -6.5% | [6] -8.25%

COc1cc(OC)c(C2c3cc4c(cc3OC(N3CCCC3)C2C)OCO4)c(OC)c1 (centres undefined)
inactive: [1] 17.1% | [2] -11.8% | [3] 2.45% | [4] 18% | [5] -5.1% | [6] -1.4%

O=S(O)c1cc(Cl)c(O)c(Cl)c1
inactive: [1] -7.1% | [2] 1.3% | [3] -7.05% | [4] -37.5% | [5] -5.1% | [6] -2.75%

Br
inactive: [1] -11.7% | [2] -33.1% | [3] -54.9% | [4] -20% | [5] -30.6% | [6] -44.1%

COc1ccc(/C=N\N2CN(C(CC(N)=O)C(=O)O)C(O)(CCl)N=C2N)cc1OC (centres undefined)
inactive: [1] 9.1% | [2] -6.9% | [3] 3.1% | [4] -5.65% | [5] 6.8% | [6] -0.1%

COc1cc2c(cc1OC)C(NC(C)C)CCCC2 (centres undefined)
inactive: [1] -7.6% | [2] 9.35% | [3] -13.8% | [4] -23.6% | [5] -7.7% | [6] -6.9%
